Measurements published in the supplement of paper PMC4166925.
± gives the standard deviation of the averaged measurements. The full ranking holds about 33,000 sequences; the median of “E-score (dimensionless, -0.5 to 0.5)” is about -0.046, and the highest 2% start at about 0.36. What follows is part of a selection rich in the highest values, with near analogues and random picks from the rest.

System: T1, SpTbr T-box DNA-binding domain (GST fusion)
T1 sequence: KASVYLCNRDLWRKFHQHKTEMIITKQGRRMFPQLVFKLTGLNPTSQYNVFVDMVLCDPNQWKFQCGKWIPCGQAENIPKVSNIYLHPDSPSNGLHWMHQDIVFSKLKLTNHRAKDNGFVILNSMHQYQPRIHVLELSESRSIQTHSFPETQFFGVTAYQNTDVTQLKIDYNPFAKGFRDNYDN
Assay: PBM E-score of 8-mer (E-score (dimensionless, -0.5 to 0.5)); Tbr is Tbrain of the sea star Patiria miniata (Pm) or the sea urchin Strongylocentrotus purpuratus (Sp); higher = stronger binding preference
Details: the construct has about 5 more residues each side
Description: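 Universal protein-binding microarray (Agilent AMADID 016060, 60-bp probes with a 35-bp variable region) incubated with 200 nM GST-fused Strongylocentrotus purpuratus Tbr T-box DNA-binding domain (residues 362-554) in PBS pH 7.5. Scored for every ungapped 8-mer (given with its reverse complement) as E-score (range -0.5 to 0.5; >0.45 counts as bound) and Z-score of median probe intensity. Two replicate arrays (datasets 1 and 2).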
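Also: protein at 200 nM in PBS on universal double-stranded arrays.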

Sequence | PBM E-score of 8-mer
ACTTACAC | 0.251 ± 0.075
GCAGGTCA | 0.036 ± 0.077
GCGACAAC | 0.369 ± 0.007
GCTAACAA | 0.293 ± 0.03
GGGGGTTA | -0.156 ± 0.038
GAGCAGTA | -0.00784 ± 0.039
CTTTCTAA | -0.187 ± 0.023
AACACATC | 0.375 ± 0.012
TCAATCGA | -0.0374 ± 0.037
GCACTCCC | 0.128 ± 0.051
AGACCTAT | -0.142 ± 0.047
AATAACAC | 0.294 ± 0.062
AGATGTCC | -0.309 ± 0.003
CCACCTCG | 0.228 ± 0.019
ATTGTCAC | 0.399 ± 0.013
AGCTGTGC | 0.214 ± 0.041
GTCTCAGA | -0.0914 ± 0.014
GCACCTCC | 0.396 ± 0.013
GAACACCA | 0.104 ± 0.014
GGTGACCA | 0.075 ± 0.05
AACCTTAA | -0.218 ± 0.046
AGTGTCTA | 0.17 ± 0.024
CCTCACCA | 0.197 ± 0.025
TACACCTA | 0.377 ± 0.0086
TAGTGACA | 0.417 ± 0.011

Sequence | PBM E-score of 8-mer
AGAGGTTC | -0.172 ± 0.065
GACGGGCA | -0.2934 ± 0.0011
AAGGAGAT | -0.0983 ± 0.019
CTAGCTAA | 0.041 ± 0.025
CAGTGCAG | -0.179 ± 0.024
AAGACCTT | -0.259 ± 0.0063
CAAGGTGC | 0.421 ± 0.0087
ACGTGAGG | 0.196 ± 0.024
ATGTTTTG | 0.00867 ± 0.052
AATAGGTA | -0.0758 ± 0.075
AGCATCTG | -0.116 ± 0.028
CGACCCAC | 0.00361 ± 0.024
AGGAGGTC | -0.269 ± 0.036
CCGGCCAA | -0.208 ± 0.042
AAGACCTC | 0.00991 ± 0.032
AGGCGTTA | 0.434 ± 0.018
GACGCGAA | 0.138 ± 0.006
ATCAAATA | -0.182 ± 0.015
GCCACTTA | 0.244 ± 0.011
CGCGCAAC | 0.173 ± 0.066
TGTGCCAA | 0.364 ± 0.021
AAAAGTGG | 0.118 ± 0.11
TGTGAGAA | 0.4336 ± 0.0026
CGCACCAA | 0.2705 ± 0.0014
GCCAGCGA | 0.164 ± 0.098

Sequence | PBM E-score of 8-mer
CGCTTTAA | -0.169 ± 0.035
AAGGTCAC | 0.164 ± 0.036
GGCGCGAC | 0.369 ± 0.017
CGCTAAAC | 0.187 ± 0.1
CGTTGACA | 0.414 ± 0.0098
CGGGGTGC | 0.233 ± 0.02
TGCAAGAA | -0.0626 ± 0.014
ATCTATGC | -0.197 ± 0.03
CGGCTTGC | -0.14 ± 0.0054
AGTGTGGG | 0.399 ± 0.018
GGGTGGCA | 0.288 ± 0.014
GTATGGCA | 0.0595 ± 0.0057
GGTCTCAC | 0.3458 ± 0.0029
ACACGTCA | 0.319 ± 0.017
CGCCACAC | 0.3647 ± 0.0013
GGGGTGTA | 0.167 ± 0.062
CCAACACG | 0.232 ± 0.013
AAGTGACG | 0.4 ± 0.0071
TGTGCAAA | 0.225 ± 0.033
TCCGCGAA | 0.2876 ± 0.00083
CCTTCACG | 0.278 ± 0.019
ACTGTCTG | 0.126 ± 0.021
AGGAAAAT | -0.182 ± 0.018
CTTCGCAC | 0.461 ± 0.015
ATTCTACA | -0.0365 ± 0.019

Sequence | PBM E-score of 8-mer
ATTCGCGG | 0.275 ± 0.026
ACGCACCT | 0.366 ± 0.0075
AGCGCGAC | 0.253 ± 0.026
ACGCCAAC | 0.144 ± 0.021
GGTGCATA | 0.0222 ± 0.011
CCACAACC | 0.113 ± 0.015
AACTTGTC | 0.355 ± 0.03
CTCGCACA | 0.37 ± 0.016
TGTGTCAA | 0.398 ± 0.011
CAGTGCTC | 0.0319 ± 0.0026
GCCACAGC | 0.00288 ± 0.017
AACCCCGC | 0.136 ± 0.034
CGAAGTAC | -0.169 ± 0.067
ATATTGGC | 0.12 ± 0.019
AAGCTCTA | -0.245 ± 0.027
CCCTGTCG | -0.00439 ± 0.04
GAACAAAA | -0.0265 ± 0.017
CAGCCTCC | -0.239 ± 0.021
ACAAAGGT | 0.119 ± 0.0064
AGGTGGCC | 0.075 ± 0.0048
GATCAATA | 0.0446 ± 0.036
ATCTCCGG | 0.0811 ± 0.031
GTGAGAGA | 0.339 ± 0.0054
ACGGTGAG | 0.0305 ± 0.02
CCGTGTGA | 0.381 ± 0.017

Sequence | PBM E-score of 8-mer
CACAGCAG | -0.0256 ± 0.044
GGTCGCAA | 0.208 ± 0.029
GCAGGTAA | -0.0374 ± 0.063
AATGACAC | 0.3799 ± 0.0026
CATGCTAA | 0.0578 ± 0.029
CACTCTCC | 0.0753 ± 0.021
GGTACCAA | -0.0861 ± 0.086
CGTGTTGA | 0.3014 ± 0.0019
ACCGTGTG | 0.203 ± 0.052
AAGTGACA | 0.427 ± 0.013
AATCTCAG | -0.0558 ± 0.035
AGCTGTGG | 0.129 ± 0.058
AGGCGGTG | -0.0537 ± 0.076
ACACCCCT | 0.385 ± 0.013
ATGTGTCG | 0.385 ± 0.011
GACGCCTC | 0.328 ± 0.017
CTTCTCTC | 0.08 ± 0.04
ACCGTCCG | -0.0723 ± 0.023
CATGTGAG | 0.137 ± 0.0055
GATTCAGA | -0.233 ± 0.061
AATCACAG | 0.06 ± 0.051
CTTGCCAA | 0.153 ± 0.021
GACATTGC | 0.0656 ± 0.018
AAACCTTG | -0.17 ± 0.045
GAGGATGC | -0.0317 ± 0.049

Sequence | PBM E-score of 8-mer
ACGTGGGG | -0.127 ± 0.012
CGTTGTTC | -0.116 ± 0.067
CCAGAAGC | -0.0847 ± 0.077
GACCTTAA | -0.188 ± 0.0048
ATGTCAGA | -0.15 ± 0.011
GGTTCACA | 0.3973 ± 0.0018
CGCAAGAC | 0.07366 ± 4.2e-05
CACAACAA | 0.285 ± 0.028
AACAATTA | 0.0621 ± 0.089
GGGTTAAA | -0.213 ± 0.063
ACCCGAGA | 0.0223 ± 0.0071
AGGTGATA | 0.428 ± 0.015
ATGTGTGA | 0.4838 ± 0.001
CGTGCGAC | 0.238 ± 0.029
AGAAGGTA | -0.167 ± 0.031
CGCATATC | -0.0822 ± 0.013
CACCTTTA | 0.414 ± 0.0042
AGGCATTG | -0.17 ± 0.042
ATCAAGAA | -0.219 ± 0.094
TAACCTCA | -0.153 ± 0.018
GCGAATAC | 0.228 ± 0.018
ATGTCAAC | 0.267 ± 0.024
CGCACGTC | 0.331 ± 0.013
CCGTGTCA | 0.176 ± 0.013
CAACACGG | 0.0142 ± 0.003

Sequence | PBM E-score of 8-mer
GACAATGA | 0.176 ± 0.0013
CTTGGAAC | -0.26 ± 0.046
ATGTGCCG | 0.175 ± 0.032
AGCTTTGA | -0.239 ± 0.067
CTGTAAAC | 0.132 ± 0.0059
CAGATCAG | -0.0587 ± 0.00064
AGCGTTAA | 0.36 ± 0.025
GTGTGATA | 0.459 ± 0.0047
ACAAGTGT | 0.381 ± 0.019
GGATAGAC | -0.202 ± 0.041
AACACTAG | 0.222 ± 0.049
AACCTAGC | -0.0309 ± 0.0034
GGGCGAAC | -0.0364 ± 0.016
GGGTGAAA | -0.0551 ± 0.015
AAGGTTTG | -0.161 ± 0.046
CACCTCGG | 0.402 ± 0.0072
AGTCGCAA | 0.132 ± 0.0059
CCGACACA | 0.36 ± 0.022
CAGTATTC | -0.193 ± 0.092
GGTGTTAA | 0.472 ± 0.0062
CCTGTCAA | 0.328 ± 0.025
GACCAAAA | -0.133 ± 0.0068
TATATCAA | -0.174 ± 0.03
